Tests used:
Experiment in all cases: log2 ratio of Biotin-Ahx-Ub-VS probe labelling (fragment/DMSO); higher = less target engagement (more negative = stronger competition), active = hit call of the paper (q ≤ 0.05, log2 ratio ≤ -1)
Conditions in all cases: compound concentration: 200 uM; treatment time: 3 h
USP19 = target: T1, USP19 (UniProt O94966)
T1 sequence (whole entry): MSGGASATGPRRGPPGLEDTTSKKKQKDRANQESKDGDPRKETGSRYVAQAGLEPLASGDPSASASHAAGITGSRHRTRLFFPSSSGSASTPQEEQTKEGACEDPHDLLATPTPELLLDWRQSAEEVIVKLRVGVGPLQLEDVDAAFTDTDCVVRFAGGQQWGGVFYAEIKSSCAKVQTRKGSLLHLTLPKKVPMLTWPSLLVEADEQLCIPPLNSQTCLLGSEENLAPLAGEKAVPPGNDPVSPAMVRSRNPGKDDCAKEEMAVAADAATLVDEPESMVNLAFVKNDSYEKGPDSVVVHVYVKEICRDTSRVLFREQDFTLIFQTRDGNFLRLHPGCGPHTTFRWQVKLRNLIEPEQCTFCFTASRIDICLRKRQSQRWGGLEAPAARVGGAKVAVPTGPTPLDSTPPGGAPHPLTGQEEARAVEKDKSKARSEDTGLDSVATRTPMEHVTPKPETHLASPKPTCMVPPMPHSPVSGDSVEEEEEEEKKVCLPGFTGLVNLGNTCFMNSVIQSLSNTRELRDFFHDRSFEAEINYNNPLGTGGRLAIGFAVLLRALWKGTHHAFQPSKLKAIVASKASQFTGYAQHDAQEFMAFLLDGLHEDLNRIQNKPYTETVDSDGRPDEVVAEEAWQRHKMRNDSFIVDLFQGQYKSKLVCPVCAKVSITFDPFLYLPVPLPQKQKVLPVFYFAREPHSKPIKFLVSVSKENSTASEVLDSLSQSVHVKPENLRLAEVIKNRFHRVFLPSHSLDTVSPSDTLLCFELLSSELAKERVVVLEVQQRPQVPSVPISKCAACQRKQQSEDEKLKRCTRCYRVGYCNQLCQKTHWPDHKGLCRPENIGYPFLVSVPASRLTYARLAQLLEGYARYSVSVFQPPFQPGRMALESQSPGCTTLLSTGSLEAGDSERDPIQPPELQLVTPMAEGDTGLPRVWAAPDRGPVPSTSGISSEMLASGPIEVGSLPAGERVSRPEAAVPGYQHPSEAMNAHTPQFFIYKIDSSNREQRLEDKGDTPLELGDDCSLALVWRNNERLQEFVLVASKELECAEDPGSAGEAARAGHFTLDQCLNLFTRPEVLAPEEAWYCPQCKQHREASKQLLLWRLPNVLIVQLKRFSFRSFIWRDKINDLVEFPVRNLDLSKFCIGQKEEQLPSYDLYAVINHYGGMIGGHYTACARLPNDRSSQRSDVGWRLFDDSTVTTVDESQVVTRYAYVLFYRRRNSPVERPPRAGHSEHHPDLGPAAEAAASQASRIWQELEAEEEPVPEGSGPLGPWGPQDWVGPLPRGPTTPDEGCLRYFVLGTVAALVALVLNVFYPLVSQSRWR
Procedure, shortened: (§1)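 Labelling with Biotin-Ahx-Ub-VS (0.5 µM final, 1 h) followed a 3 h triplicate treatment of HEK293T lysate (495 µg per sample, Tris/CHAPS/IGEPAL buffer with protease inhibitors) with fragment at 200 µM or vehicle. Labelled DUBs were NeutrAvidin-enriched, digested with LysC and trypsin, and run by diaPASEF LC-MS/MS. The values, average log2 fragment/vehicle ratios by unpaired t-test, come from global-median-normalised Spectronaut label-free quantities. Proteins with ≥2 unique peptides were used.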

USP22 = target: T2, USP22 (UniProt Q9UPT9)
T2 sequence (whole entry): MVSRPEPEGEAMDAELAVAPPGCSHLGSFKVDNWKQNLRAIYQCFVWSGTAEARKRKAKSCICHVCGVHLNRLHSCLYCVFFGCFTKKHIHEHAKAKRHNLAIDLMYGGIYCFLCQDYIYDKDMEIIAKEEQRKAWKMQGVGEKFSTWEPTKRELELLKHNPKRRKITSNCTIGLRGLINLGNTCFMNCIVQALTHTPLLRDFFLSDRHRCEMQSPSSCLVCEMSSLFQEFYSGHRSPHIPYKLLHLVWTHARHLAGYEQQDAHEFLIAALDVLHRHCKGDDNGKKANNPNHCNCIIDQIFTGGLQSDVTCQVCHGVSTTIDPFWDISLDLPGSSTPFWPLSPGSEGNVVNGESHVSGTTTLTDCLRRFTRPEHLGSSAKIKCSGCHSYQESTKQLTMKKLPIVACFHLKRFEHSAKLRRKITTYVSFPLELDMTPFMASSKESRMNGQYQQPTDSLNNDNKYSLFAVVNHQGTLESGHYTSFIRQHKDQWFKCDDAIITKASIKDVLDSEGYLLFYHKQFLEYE
Procedure, shortened: as §1

USP24 = USP24 (UniProt Q9UPU5)
Procedure, shortened: as §1

USP25 = target: T3, USP25 (UniProt Q9UHP3)
T3 sequence (whole entry): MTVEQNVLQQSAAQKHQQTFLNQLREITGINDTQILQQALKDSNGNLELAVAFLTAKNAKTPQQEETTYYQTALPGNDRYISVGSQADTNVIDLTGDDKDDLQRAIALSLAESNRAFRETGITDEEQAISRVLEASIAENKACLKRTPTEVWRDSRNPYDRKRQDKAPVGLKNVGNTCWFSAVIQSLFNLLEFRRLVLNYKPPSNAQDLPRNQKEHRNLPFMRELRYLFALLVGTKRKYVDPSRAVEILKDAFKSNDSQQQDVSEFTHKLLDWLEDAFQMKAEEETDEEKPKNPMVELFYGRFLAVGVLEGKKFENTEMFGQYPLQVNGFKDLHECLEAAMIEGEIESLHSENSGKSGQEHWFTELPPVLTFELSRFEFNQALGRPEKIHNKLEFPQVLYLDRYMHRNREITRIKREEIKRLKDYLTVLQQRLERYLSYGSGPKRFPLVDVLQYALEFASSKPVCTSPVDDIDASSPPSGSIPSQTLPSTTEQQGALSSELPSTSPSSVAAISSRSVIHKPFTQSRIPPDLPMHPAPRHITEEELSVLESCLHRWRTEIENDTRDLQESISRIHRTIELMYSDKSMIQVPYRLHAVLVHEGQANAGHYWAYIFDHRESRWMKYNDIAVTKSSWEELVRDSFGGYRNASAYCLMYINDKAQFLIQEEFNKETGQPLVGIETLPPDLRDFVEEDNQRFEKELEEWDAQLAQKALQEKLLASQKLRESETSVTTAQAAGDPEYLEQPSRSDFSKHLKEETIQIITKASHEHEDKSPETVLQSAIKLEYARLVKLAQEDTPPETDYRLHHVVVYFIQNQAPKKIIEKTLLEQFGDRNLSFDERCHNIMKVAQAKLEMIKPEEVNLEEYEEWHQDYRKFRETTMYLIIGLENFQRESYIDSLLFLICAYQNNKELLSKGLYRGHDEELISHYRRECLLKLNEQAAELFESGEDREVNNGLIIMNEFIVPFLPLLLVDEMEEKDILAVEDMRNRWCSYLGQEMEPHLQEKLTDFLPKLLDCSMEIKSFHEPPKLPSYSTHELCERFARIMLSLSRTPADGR
Procedure, shortened: as §1

USP28 = target: T4, USP28 (UniProt Q96RU2)
T4 sequence (whole entry): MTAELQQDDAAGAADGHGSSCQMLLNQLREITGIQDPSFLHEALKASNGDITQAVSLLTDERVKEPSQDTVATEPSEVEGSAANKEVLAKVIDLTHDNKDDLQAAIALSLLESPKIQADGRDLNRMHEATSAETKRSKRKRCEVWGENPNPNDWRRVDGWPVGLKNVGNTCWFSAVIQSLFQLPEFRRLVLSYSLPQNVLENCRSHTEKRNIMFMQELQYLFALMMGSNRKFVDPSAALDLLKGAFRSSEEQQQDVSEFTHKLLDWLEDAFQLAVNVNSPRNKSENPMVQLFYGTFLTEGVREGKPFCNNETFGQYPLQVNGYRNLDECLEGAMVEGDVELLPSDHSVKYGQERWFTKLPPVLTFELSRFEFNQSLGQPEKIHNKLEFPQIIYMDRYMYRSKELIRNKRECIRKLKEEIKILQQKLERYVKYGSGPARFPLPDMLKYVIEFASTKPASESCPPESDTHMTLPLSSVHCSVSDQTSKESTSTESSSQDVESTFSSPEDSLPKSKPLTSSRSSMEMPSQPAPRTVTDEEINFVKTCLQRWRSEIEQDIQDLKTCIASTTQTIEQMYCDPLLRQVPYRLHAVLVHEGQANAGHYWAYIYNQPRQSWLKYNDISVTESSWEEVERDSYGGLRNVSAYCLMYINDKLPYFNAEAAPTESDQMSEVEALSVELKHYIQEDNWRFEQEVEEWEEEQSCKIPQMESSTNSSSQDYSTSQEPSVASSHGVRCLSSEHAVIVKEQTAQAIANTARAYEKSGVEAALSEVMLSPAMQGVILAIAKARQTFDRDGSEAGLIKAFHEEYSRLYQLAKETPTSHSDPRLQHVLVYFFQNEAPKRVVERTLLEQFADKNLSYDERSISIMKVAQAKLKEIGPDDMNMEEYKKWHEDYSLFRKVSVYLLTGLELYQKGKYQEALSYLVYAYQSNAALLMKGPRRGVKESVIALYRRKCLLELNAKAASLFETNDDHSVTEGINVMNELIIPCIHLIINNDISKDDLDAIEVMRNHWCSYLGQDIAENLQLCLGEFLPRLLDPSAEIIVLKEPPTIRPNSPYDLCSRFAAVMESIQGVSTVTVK
Procedure, shortened: as §1

Measured: log2 ratio of Biotin-Ahx-Ub-VS probe labelling

Sequence of USP24 (Q9UPU5 whole entry): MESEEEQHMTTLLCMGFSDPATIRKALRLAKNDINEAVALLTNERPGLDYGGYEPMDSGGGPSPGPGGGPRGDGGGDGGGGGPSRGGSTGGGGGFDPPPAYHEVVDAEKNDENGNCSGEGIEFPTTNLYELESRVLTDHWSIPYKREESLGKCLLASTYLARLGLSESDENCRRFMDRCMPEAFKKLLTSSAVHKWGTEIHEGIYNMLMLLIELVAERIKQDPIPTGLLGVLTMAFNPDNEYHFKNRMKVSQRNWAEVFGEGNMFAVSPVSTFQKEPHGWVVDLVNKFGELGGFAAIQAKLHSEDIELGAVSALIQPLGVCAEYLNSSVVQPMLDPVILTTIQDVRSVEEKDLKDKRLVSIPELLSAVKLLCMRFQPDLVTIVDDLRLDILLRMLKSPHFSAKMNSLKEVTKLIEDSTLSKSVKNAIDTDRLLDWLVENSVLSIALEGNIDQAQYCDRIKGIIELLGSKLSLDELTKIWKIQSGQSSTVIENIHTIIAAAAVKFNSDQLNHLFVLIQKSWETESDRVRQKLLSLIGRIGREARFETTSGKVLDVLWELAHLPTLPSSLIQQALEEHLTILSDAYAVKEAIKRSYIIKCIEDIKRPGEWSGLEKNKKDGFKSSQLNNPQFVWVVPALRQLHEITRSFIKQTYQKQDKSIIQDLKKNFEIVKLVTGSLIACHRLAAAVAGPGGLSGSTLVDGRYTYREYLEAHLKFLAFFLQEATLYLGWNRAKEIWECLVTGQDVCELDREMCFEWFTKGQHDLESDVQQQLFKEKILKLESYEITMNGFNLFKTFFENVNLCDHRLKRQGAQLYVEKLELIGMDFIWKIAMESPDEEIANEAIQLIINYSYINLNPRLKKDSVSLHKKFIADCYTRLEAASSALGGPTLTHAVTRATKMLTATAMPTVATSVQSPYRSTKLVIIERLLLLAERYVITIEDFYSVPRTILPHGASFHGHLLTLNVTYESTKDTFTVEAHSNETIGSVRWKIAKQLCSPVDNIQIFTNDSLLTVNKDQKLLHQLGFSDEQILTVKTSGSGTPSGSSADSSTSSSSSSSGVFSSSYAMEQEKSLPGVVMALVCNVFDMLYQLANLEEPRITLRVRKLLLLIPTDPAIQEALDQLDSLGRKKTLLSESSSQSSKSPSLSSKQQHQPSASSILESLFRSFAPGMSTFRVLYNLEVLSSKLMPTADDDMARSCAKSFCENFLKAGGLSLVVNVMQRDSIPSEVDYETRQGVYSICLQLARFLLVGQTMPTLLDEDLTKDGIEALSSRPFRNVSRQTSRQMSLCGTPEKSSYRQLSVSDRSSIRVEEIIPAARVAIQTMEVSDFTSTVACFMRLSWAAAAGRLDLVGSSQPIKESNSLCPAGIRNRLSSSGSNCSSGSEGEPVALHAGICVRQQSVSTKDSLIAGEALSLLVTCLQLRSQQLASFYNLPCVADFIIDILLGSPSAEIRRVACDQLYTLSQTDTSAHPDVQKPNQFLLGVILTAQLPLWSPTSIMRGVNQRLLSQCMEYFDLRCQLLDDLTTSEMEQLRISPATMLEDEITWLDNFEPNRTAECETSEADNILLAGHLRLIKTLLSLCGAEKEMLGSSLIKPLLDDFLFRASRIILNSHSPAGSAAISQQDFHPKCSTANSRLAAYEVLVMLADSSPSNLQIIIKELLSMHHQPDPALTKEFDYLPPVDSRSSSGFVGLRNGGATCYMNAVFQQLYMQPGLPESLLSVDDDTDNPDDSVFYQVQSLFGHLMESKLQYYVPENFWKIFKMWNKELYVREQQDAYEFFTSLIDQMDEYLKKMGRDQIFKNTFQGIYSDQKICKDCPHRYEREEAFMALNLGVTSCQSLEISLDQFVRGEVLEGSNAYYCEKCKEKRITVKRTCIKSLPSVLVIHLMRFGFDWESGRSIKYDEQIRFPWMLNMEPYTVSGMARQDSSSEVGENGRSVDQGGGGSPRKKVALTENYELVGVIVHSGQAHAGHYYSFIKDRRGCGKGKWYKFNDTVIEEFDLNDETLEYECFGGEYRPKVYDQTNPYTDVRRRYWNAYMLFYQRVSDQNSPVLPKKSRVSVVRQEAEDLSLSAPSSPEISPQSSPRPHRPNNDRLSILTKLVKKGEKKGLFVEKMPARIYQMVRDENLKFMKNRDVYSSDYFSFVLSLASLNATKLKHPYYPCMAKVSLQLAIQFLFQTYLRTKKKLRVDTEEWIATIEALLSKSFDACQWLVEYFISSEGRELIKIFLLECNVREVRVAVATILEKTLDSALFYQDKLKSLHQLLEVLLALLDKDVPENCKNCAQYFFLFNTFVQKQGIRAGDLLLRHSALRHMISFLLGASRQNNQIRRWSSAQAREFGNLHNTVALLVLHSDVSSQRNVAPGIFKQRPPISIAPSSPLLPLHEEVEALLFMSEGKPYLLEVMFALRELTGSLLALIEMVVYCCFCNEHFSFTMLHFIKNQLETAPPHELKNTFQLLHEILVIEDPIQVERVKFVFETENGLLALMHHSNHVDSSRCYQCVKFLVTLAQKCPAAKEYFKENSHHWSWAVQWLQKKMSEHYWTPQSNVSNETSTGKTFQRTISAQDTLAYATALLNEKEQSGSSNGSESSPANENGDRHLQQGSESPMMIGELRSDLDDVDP

CN(CCC(O)c1ccc(Br)cc1)C(=O)CCl (stereo not given)
inactive: USP19 -0.439 | USP22 -0.43 | USP24 -0.901 | USP25 -0.071 | USP28 -0.457

From the supplement of paper PMC11732987, “Enantioselective OTUD7B fragment discovery through chemoproteomics screening and high-throughput optimisation” (Communications Chemistry, 2025)
